According to the supplement of paper PMC10849652:
Of roughly 8,800 targets only a part is listed; those with a hit were picked by preference. About 0.5% of all pairs of compound and target were hits.

Tests used:
Assay in all cases: log2 fold change, soluble protein after heating vs DMSO (PISA); higher = thermal stabilisation; K562 lysate, 10 uM; active = over 0.2 and 3.5 SD of the protein, either way, in both replicates (recomputed)
[1] = compound: CCCS(=O)(=O)Nc1ccc(F)c(C(=O)c2c[nH]c3ncc(-c4ccc(Cl)cc4)cc23)c1F [vemurafenib]
Procedure, shortened: (§1)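 Values give the log-two fold change in thermal stability against solvent controls, from duplicates. Crude K562 extract at 1 mg/mL protein, made by dounce homogenisation in PBS pH 7.4 with 1 mM MgCl2, was treated with 10 μM compound for 30 min. After 3 min heating across 48°C-58°C, aliquots were pooled, adjusted to 0.5% NP-40 at 4°C and centrifuged at 21,000xg for 90 min. The supernatant was measured by TMTpro 16plex LC-MS/MS with channel sums equalised.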

[2] = compound: CCCS(=O)(=O)Nc1ccc(F)c(C(=O)c2c[nH]c3ncc(Cl)cc23)c1F
Procedure, shortened: as §1

[3] = compound: CCN(CCCOc1ccc2c(Nc3cc(CC(=O)Nc4cccc(F)c4)[nH]n3)ncnc2c1)CCOP(=O)(O)O [barasertib]
Procedure, shortened: as §1

[4] = compound: CC[C@@H]1C(=O)N(C)c2cnc(Nc3ccc(C(=O)NC4CCN(C)CC4)cc3OC)nc2N1C1CCCC1
Procedure, shortened: as §1

[5] = compound: CC[C@@H]1C(=O)N(C)c2cnc(Nc3ccc(C(=O)N[C@H]4CC[C@H](N5CCN(CC6CC6)CC5)CC4)cc3OC)nc2N1C(C)C [volasertib]
Procedure, shortened: as §1

[6] = compound: CCn1c(C(=O)N(C2CC2)C2CC2)cc2c3c(ncn3C)c(Nc3cc(C)n(C)n3)nc21
Procedure, shortened: as §1

[7] = compound: CCn1cc(-c2ccnc3[nH]c(-c4cccc(CN(C)C)c4)cc23)c(-c2ccc(NC(=O)N(C)C)cc2)n1
Procedure, shortened: as §1

[8] = compound: CN1CCC(CNc2ccc3ncc(-c4cccc(OC(F)(F)F)c4)n3n2)CC1
Procedure, shortened: as §1

[9] = compound: CN1CCN(CCOc2cc(OC3CCOCC3)c3c(Nc4c(Cl)ccc5c4OCO5)ncnc3c2)CC1 [saracatinib]
Procedure, shortened: as §1

[10] = compound: CN1CCN(c2nc(C3=C(c4c[nH]c5ccccc45)C(=O)NC3=O)c3ccccc3n2)CC1 [sotrastaurin]
Procedure, shortened: as §1

[11] = compound: CN1CC[C@H](c2c(O)cc(O)c3c(=O)cc(-c4ccccc4Cl)oc23)[C@H](O)C1 [alvocidib]
Procedure, shortened: as §1

[12] = compound: CN1CCc2c(c3ccccc3n2Cc2ccc(C(=O)NO)cc2)C1 [Tubastatin A]
Procedure, shortened: as §1

[13] = compound: CNC(=O)C1=CC=CC=C1NC2=NC(=NC=C2Cl)NC3=C(C=C(C=C3)N4CCOCC4)OC
Procedure, shortened: as §1

[14] = compound: CNC(=O)c1ccc(Nc2ncc(C(F)(F)F)c(NCc3nccnc3N(C)S(C)(=O)=O)n2)cc1 [defactinib]
Procedure, shortened: as §1

[15] = compound: CNc1nc(-c2ccc3c(N)n[nH]c3c2)cc(N2C[C@@H](C(=O)NC3CCCCC3)CC[C@H]2C)n1
Procedure, shortened: as §1

[16] = compound: COC(=O)N[C@@H](C)CNc1nccc(-c2cn(C(C)C)nc2-c2cc(Cl)cc(NS(C)(=O)=O)c2F)n1 [encorafenib]
Procedure, shortened: as §1

[17] = compound: COC(=O)[C@H](CCSC)NC(=O)C1=C(C=C(C=C1)NC[C@H](CS)N)C2=CC=CC=C2
Procedure, shortened: as §1

[18] = compound: COc1cc(Nc2ncc3c(n2)-c2ccc(Cl)cc2C(c2c(F)cccc2OC)=NC3)ccc1C(=O)O [alisertib]
Procedure, shortened: as §1

[19] = compound: COc1cc2nc(-c3cc(F)ccc3O)nc(N[C@@H]3CNC[C@H]3C(C)(C)O)c2cc1OC
Procedure, shortened: as §1

[20] = compound: COc1cc2ncnc(Nc3ccc(F)c(Cl)c3)c2cc1OCCCN1CCOCC1 [gefitinib]
Procedure, shortened: as §1

Measured: log2 fold change

GRB10 (UniProt Q13322)
UniProt Q13322, sequence (Q13322 whole entry, looked up): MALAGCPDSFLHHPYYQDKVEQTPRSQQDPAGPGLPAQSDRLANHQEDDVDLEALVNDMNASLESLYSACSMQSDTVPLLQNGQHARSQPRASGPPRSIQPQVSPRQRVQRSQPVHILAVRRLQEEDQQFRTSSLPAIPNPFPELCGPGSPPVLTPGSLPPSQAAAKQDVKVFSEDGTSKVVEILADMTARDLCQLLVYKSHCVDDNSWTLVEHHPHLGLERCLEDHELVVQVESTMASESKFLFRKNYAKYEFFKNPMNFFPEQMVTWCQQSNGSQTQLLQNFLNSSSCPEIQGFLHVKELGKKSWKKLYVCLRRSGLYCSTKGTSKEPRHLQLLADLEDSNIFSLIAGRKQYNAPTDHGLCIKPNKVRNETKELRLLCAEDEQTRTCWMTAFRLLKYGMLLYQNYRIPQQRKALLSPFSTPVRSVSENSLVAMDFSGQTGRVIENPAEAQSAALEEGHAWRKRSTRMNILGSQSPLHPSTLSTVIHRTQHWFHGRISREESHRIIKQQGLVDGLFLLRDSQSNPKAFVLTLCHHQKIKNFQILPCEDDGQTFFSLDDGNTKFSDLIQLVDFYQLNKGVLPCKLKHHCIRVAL
inactive: [1] 0.001 | [2] 0.051 | [3] 0.054 | [4] -0.054 | [5] -0.103 | [6] 0.012 | [7] -0.023 | [8] 0.016 | [9] -0.082 | [10] 0.028 | [11] -0.061 | [12] -0.226 | [13] 0.015 | [14] 0.003 | [15] 0.02 | [16] 0.065 | [17] 0.01 | [18] 0 | [19] -0.02 | [20] -0.043

KDM5C (UniProt P41229)
UniProt P41229, sequence (P41229 whole entry, looked up): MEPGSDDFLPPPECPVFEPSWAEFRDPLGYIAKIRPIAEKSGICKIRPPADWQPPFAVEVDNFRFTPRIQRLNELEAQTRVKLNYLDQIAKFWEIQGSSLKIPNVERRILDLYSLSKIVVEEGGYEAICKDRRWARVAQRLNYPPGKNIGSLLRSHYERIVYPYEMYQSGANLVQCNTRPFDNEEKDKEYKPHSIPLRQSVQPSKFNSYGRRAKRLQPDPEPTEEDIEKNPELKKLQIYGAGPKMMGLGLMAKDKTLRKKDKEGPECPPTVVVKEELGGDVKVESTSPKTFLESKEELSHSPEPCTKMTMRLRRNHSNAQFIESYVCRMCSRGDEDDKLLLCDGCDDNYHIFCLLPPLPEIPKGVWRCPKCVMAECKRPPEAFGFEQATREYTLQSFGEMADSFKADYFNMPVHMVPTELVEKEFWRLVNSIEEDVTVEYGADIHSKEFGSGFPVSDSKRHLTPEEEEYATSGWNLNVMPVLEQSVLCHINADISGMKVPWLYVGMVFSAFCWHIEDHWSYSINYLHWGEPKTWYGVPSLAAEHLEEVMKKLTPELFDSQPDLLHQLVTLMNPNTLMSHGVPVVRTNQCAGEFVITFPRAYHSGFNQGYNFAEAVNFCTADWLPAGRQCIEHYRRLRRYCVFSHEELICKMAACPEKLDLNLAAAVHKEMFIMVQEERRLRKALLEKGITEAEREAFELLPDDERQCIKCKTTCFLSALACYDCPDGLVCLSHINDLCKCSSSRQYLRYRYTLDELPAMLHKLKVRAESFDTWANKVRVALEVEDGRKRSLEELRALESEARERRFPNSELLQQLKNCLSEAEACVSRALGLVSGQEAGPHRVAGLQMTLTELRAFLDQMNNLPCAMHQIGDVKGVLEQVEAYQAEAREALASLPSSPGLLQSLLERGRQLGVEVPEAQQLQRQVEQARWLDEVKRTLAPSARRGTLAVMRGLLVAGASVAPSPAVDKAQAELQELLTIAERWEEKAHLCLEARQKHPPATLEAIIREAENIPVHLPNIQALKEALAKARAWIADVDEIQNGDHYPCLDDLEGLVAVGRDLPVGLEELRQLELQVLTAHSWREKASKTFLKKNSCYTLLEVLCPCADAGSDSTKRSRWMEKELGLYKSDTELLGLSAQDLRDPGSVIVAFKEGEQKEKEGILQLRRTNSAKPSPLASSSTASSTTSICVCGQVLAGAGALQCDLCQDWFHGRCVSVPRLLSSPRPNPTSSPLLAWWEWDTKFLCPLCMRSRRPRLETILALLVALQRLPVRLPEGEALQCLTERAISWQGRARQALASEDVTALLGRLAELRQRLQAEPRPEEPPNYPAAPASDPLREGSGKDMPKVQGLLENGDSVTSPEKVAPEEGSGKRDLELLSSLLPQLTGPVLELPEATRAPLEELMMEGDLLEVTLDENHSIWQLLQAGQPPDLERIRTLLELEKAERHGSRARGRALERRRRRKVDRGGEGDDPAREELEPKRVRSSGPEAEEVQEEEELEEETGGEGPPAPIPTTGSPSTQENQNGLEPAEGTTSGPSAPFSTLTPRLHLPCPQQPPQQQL
inactive: [1] 0.001 | [2] 0.036 | [3] 0.096 | [4] -0.031 | [5] 0.004 | [6] -0.001 | [7] -0.028 | [8] -0.059 | [9] 0.008 | [10] 0.019 | [11] -0.02 | [12] -0.115 | [13] 0.059 | [14] -0.009 | [15] 0.04 | [16] -0.018 | [17] 0.176 | [18] -0.01 | [19] 0.09 | [20] -0.013

GOLPH3 (UniProt Q9H4A6)
UniProt Q9H4A6, sequence (Q9H4A6 whole entry, looked up): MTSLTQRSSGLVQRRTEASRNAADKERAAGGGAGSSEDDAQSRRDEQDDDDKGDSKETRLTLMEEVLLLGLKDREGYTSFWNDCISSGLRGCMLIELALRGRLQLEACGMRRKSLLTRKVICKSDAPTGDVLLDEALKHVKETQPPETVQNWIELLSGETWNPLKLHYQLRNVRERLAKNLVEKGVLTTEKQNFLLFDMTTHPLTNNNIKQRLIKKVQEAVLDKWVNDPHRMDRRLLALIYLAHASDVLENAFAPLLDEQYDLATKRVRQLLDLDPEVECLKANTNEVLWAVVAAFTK
active: [17] -0.6
inactive: [1] -0.007 | [2] 0.015 | [3] 0.036 | [4] -0.016 | [5] -0.041 | [6] 0.018 | [7] -0.029 | [8] -0.103 | [9] 0.021 | [10] -0.053 | [11] 0.001 | [12] -0.123 | [13] 0.075 | [14] 0.015 | [15] -0.1 | [16] 0.051 | [18] -0.018 | [19] -0.024 | [20] -0.011

HDGFL2 isoform 2 (UniProt Q7Z4V5)
inactive: [1] 0.016 | [2] -0.003 | [3] -0.01 | [4] 0.064 | [5] 0.052 | [6] -0.066 | [8] 0.196 | [9] -0.015 | [10] 0.038 | [11] -0.155 | [12] 0.011 | [13] 0.013 | [14] -0.008 | [15] 0.016 | [16] -0.004 | [17] -0.065 | [18] -0.029 | [19] 0 | [20] 0.03
active: [7] -0.417

HSD17B10 (UniProt Q99714)
inactive: [1] 0.017 | [2] -0.016 | [3] -0.021 | [4] -0.006 | [5] -0.015 | [6] -0.022 | [7] -0.081 | [8] 0.024 | [9] -0.022 | [10] -0.014 | [11] -0.02 | [12] -0.077 | [13] 0.004 | [14] -0.029 | [15] 0.05 | [16] -0.035 | [17] 0.141 | [18] 0.013 | [19] -0.009 | [20] -0.021

GTF2I (UniProt P78347)
UniProt P78347, sequence (P78347 whole entry, looked up): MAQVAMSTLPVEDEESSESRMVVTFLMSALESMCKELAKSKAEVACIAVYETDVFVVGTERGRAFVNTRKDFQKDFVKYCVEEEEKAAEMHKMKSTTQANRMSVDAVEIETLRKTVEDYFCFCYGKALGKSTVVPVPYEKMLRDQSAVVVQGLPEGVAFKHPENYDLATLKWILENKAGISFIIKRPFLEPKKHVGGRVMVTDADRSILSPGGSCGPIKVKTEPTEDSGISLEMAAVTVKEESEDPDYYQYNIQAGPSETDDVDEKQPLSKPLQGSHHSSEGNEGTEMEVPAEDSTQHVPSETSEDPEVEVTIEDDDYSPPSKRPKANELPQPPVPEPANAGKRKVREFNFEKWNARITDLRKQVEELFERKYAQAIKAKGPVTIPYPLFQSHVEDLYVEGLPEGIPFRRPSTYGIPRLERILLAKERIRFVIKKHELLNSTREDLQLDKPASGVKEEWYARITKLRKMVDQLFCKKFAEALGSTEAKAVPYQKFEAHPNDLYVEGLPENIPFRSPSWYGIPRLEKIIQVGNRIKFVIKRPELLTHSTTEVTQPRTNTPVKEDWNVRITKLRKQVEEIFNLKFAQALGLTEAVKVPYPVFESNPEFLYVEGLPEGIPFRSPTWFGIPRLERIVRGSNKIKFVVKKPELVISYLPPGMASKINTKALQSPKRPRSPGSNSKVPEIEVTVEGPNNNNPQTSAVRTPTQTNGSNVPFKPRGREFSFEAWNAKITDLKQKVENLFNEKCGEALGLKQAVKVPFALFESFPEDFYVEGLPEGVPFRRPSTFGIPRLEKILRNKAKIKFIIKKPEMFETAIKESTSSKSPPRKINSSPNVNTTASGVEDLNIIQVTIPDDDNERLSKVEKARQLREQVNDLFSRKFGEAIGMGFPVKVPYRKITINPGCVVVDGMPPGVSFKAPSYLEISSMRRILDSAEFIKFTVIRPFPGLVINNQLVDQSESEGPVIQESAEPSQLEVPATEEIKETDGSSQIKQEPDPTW
inactive: [1] -0.004 | [2] 0.031 | [3] 0.034 | [4] -0.055 | [5] -0.036 | [6] 0.005 | [7] -0.054 | [8] -0.033 | [9] 0.014 | [10] 0.01 | [11] 0.05 | [12] -0.096 | [13] 0.012 | [14] 0.018 | [15] -0.035 | [16] 0.015 | [17] 0.14 | [18] 0.011 | [19] 0.004 | [20] -0.01

HNRNPLL (UniProt Q8WVV9)
inactive: [1] 0.004 | [2] 0.046 | [3] 0.018 | [4] 0.008 | [5] -0.027 | [6] -0.004 | [7] -0.006 | [8] -0.013 | [9] -0.001 | [10] 0.034 | [11] 0.015 | [12] -0.164 | [13] 0.021 | [14] 0.035 | [15] -0.016 | [16] 0.082 | [17] -0.07 | [18] -0.016 | [19] 0.011 | [20] -0.052

HERC2 (UniProt O95714)
active: [12] -0.316
inactive: [1] 0.034 | [2] 0.004 | [3] 0.038 | [4] -0.038 | [5] -0.01 | [6] 0.039 | [7] 0.032 | [8] -0.021 | [9] 0.037 | [10] 0.047 | [11] -0.075 | [13] -0.109 | [14] -0.085 | [15] -0.077 | [16] 0.027 | [17] 0.111 | [18] -0.007 | [19] 0.005 | [20] 0.004

INPP4A (UniProt Q96PE3)
active: [3] 0.382
inactive: [1] -0.03 | [2] 0.011 | [4] -0.017 | [5] -0.034 | [6] 0.031 | [7] 0.021 | [8] 0.015 | [9] -0.025 | [10] -0.008 | [11] -0.032 | [12] -0.051 | [13] 0.033 | [14] 0.046 | [15] 0.009 | [16] 0.01 | [17] -0.019 | [18] -0.026 | [19] 0.01 | [20] -0.033

HMGB1 (UniProt P09429)
UniProt P09429, sequence (P09429 whole entry, looked up): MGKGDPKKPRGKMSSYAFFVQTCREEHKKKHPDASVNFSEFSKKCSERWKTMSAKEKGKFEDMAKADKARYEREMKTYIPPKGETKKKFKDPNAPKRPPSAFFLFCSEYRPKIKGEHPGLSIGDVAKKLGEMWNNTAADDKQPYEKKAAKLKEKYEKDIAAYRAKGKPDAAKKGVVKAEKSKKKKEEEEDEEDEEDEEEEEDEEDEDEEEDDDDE
active: [7] 0.389
inactive: [1] -0.01 | [2] -0.014 | [3] -0.013 | [4] 0.102 | [5] 0.035 | [6] -0.039 | [8] -0.184 | [9] -0.011 | [10] -0.075 | [11] 0.126 | [12] 0.059 | [13] 0.01 | [14] 0.074 | [15] 0.046 | [16] -0.006 | [17] -0.09 | [18] -0.043 | [19] -0.025 | [20] -0.131

GNB1 (UniProt P62873)
inactive: [1] -0.048 | [2] 0.124 | [3] -0.016 | [4] -0.081 | [5] 0.008 | [6] -0.037 | [7] -0.072 | [8] 0.05 | [9] -0.038 | [11] -0.095 | [12] 0.029 | [13] -0.023 | [14] -0.028 | [15] -0.011 | [16] 0.007 | [17] 0.003 | [18] -0.023 | [19] -0.011 | [20] -0.128
active: [10] -0.287

GIT1 (UniProt Q9Y2X7)
UniProt Q9Y2X7, sequence (Q9Y2X7 whole entry, looked up): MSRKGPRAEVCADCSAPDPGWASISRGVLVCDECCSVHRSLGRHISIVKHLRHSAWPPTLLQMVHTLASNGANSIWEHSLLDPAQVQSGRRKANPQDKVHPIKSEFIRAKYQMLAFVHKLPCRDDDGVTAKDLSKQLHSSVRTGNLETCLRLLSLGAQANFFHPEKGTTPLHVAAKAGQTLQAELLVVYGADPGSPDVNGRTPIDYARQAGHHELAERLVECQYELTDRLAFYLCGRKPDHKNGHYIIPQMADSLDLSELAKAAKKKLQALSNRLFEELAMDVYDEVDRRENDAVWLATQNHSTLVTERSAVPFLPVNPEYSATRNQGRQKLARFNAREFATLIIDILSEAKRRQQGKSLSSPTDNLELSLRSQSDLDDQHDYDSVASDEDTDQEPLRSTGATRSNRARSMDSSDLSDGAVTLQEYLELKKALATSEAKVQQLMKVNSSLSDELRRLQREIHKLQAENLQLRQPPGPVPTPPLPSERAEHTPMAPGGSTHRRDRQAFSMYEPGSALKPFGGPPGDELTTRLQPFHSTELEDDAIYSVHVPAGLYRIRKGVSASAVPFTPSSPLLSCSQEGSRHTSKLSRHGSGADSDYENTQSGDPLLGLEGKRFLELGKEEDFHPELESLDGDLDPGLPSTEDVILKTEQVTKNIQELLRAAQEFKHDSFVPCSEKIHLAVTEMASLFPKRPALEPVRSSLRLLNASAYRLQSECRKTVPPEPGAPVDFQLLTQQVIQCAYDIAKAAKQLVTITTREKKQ
inactive: [1] -0.073 | [2] 0.028 | [3] -0.008 | [4] -0.044 | [5] -0.043 | [6] -0.007 | [7] 0.132 | [8] 0.046 | [9] 0 | [10] 0.012 | [11] 0.015 | [12] -0.04 | [13] 0.022 | [14] 0.023 | [15] -0.084 | [16] 0.002 | [17] 0.026 | [18] 0.05 | [19] -0.011 | [20] -0.031

GNL3 (UniProt Q9BVP2)
inactive: [1] 0.051 | [2] 0.041 | [3] 0.032 | [4] -0.078 | [5] 0.004 | [6] -0.07 | [7] 0.129 | [8] -0.066 | [9] 0.004 | [10] 0.013 | [11] 0.023 | [12] 0.008 | [13] 0.055 | [14] -0.002 | [15] 0.038 | [16] 0.014 | [18] -0.006 | [19] 0.033 | [20] -0.029
active: [17] 0.252

ILKAP (UniProt Q9H0C8)
UniProt Q9H0C8, sequence (Q9H0C8 whole entry, looked up): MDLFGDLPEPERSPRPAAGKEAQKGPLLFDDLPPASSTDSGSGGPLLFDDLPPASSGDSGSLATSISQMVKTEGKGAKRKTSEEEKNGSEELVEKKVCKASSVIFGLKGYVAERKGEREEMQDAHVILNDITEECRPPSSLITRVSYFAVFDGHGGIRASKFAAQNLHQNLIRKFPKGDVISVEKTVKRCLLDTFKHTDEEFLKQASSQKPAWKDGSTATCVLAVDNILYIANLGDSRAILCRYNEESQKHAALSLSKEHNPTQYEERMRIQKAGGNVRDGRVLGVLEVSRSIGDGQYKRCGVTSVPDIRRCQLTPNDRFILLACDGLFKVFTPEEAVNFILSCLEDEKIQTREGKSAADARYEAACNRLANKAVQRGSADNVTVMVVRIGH
inactive: [1] -0.037 | [2] -0.01 | [3] -0.04 | [4] -0.048 | [5] -0.017 | [6] 0.002 | [7] 0.016 | [8] 0 | [9] -0.013 | [10] 0.021 | [11] 0.056 | [12] -0.067 | [13] 0 | [14] 0.03 | [15] -0.028 | [16] -0.002 | [17] 0.017 | [18] 0.067 | [19] -0.006 | [20] 0.005

GSK3A (UniProt P49840)
inactive: [1] -0.013 | [2] 0.006 | [3] -0.04 | [4] -0.015 | [5] -0.01 | [6] 0.026 | [7] -0.133 | [8] 0.154 | [9] 0.01 | [12] -0.089 | [13] 0.05 | [14] 0.353 | [15] -0.042 | [16] 0.161 | [17] -0.118 | [18] -0.03 | [19] -0.015 | [20] 0.003
active: [10] 0.535 | [11] 0.53

HADHA (UniProt P40939)
inactive: [1] 0.019 | [2] -0.002 | [3] -0.103 | [4] -0.024 | [5] 0.09 | [6] -0.036 | [7] 0.012 | [8] 0.071 | [9] -0.04 | [10] -0.025 | [11] -0.011 | [12] -0.003 | [13] 0.069 | [14] -0.042 | [15] 0.037 | [16] -0.063 | [17] 0.088 | [18] -0.017 | [19] -0.041 | [20] 0.021
